Test results taken from publication PMC4552634, “A New Set of Chemical Starting Points with Plasmodium falciparum Transmission-Blocking Potential for Antimalarial Drug Discovery” (PLoS ONE, 2015).
Hit rate of the full screen: of about 13,000 compounds, about 3,200 (25%) showed an effect of 50% or more. This is one part of the list.

The molecules below were run on P. falciparum stage V gametocytes. Conditions: 48 h, 5 µM; inhibitor.
Design: BacTiter-Glo ATP luminescence viability of purified stage V gametocytes in 384-well plates, per cent inhibition versus DMSO

| Structure (SMILES) | % Inhibition [%] |
| --- | --- |
| CCCNc1ccc2nccc(CCN3CCC(NCc4ccc5c(n4)NC(=O)CS5)CC3)c2n1 [TCMDC-141591] | 39.25 |
| CCCCc1cc(NCC)nc(Nc2cccc(OC)c2)n1 [TCMDC-133993] | 0.878 |
| COc1cc2nc(N3CCC(CNC(=O)c4ccc(-c5ccc(C(=O)N(C)C)cc5OCCO)cc4)CC3)nc(N)c2cc1OC [TCMDC-138766] | -18.75 |
| CC(C)NCc1ccc(-c2cccc(CN3CCC(c4ccccc4)CC3)c2)c(C(=O)NCC2CCCCC2)c1 [TCMDC-134701] | 29.45 |
| Cc1cc(F)ccc1[C@H]1CNCCN1C(=O)N(C)C(C)(C)c1cc(C(F)(F)F)cc(C(F)(F)F)c1 [TCMDC-138568] | 62.57 |
| O=C(NC1CCN(Cc2ccc(O)cc2)CC1)c1ccc(Cl)c(Cl)c1 [TCMDC-141735] | 18.11 |
| COc1ccc(-c2cnn3ccc(Nc4cc(OC)c(OC)c(OC)c4)nc23)cc1OC [TCMDC-134383] | 101 |
| O=C(Nc1ccc2oc(-c3ccc(Cl)cc3Cl)nc2c1)c1ccc([N+](=O)[O-])o1 [TCMDC-123753] | 49.41 |
| O=c1cc(NCCCNCc2cc(Cl)cc(Cl)c2OCc2ccccc2)[nH]c2ccccc12 [TCMDC-139488] | -11.96 |
| CCC1(CC)N=C(N)N=C(N)C1c1ccc(Cl)c(Cl)c1 (stereo not drawn) [TCMDC-137597] | 8.83 |
| [O-][S+]1c2ccccc2Sc2ccccc21 [TCMDC-124300] | -7.237 |
| Cc1c(CC(=O)NCCC2CCN(CCCCCNC(=O)/C=C/c3ccc(Cl)c(Cl)c3)CC2)sc2ccc(Cl)cc12 [TCMDC-140008] | 19.89 |
| c1cc(CNC2Cc3ccccc3C2)cc(-c2cnc(N3CCNCC3)nc2)c1 [TCMDC-133140] | 110.7 |
| NOCCCOc1ccc(Cl)cc1 [TCMDC-123471] | 6.801 |
| CCN(CC)CCN(Cc1ccc(-c2ccc(C(F)(F)F)cc2)cc1)C(=O)Cn1c(CCC2CCCCC2)nc(=O)c2ccccc21 [TCMDC-141056] | 47.99 |
| O=C(Nc1ccc(Cl)c(Cl)c1)N[C@H]1CCN(CCCCCNC(=O)C2CC2c2ccc(Cl)c(Cl)c2)C1 (some centres unmarked) [TCMDC-136266] | -8.426 |
| O=C(N[C@@H](Cc1ccccc1)[C@H](O)CNC1CCOCC1)c1cc(C2CCCC2)cc(N2CCCCS2(=O)=O)c1 [TCMDC-134938] | 31.68 |
| CCOC(=O)N1CCN(C(=O)Nc2ccc(Cl)cc2)CC1 [TCMDC-125820] | -28.23 |
| CN(C)c1ccc(NC(=O)Nc2ccnc3ccc(Br)cc23)cc1 [TCMDC-139326] | -66.68 |
| O=C(Nc1ccc(-c2csc3nccn23)cc1)c1ccc(Cl)cc1 [TCMDC-137159] | 11.24 |
| NC(=NCCCCCCCCN=C(N)Nc1ccc(Cl)cc1)Nc1ccc(Cl)cc1 [TCMDC-131828] | 83.63 |
| CN1CCC(N2CCN(CCOc3cc(NC(=O)/C=C/c4ccccc4Cl)ccc3Br)CC2)CC1 [TCMDC-140962] | 101 |
| Cc1cccc2nc(-c3ccc(-c4ccc(CNCc5cccc(N)c5)cc4)cc3)[nH]c12.O=C(O)C(F)(F)F [TCMDC-132938] | -30.59 |
| CCOC(=O)C1=C(C)NC2=C(C(=O)CC(C)(C)C2)C1c1ccc(Br)cc1 (centres unmarked) [TCMDC-124142] | 9.854 |
| Cc1cccc(CNc2ncc(C)c(NCCC(=O)Nc3ccccc3)n2)c1 [TCMDC-134848] | 47.31 |

| Structure (SMILES) | % Inhibition [%] |
| --- | --- |
| CCCCCn1c(Sc2ccc(C#N)c([N+](=O)[O-])c2)nnc1-c1cc(OC)cc(OC)c1 [TCMDC-135588] | -41.27 |
| Cc1[nH]c2cc(Cl)ccc2c1C1=CCN(CCN2CCOc3c(Br)cccc3C2=O)CC1 [TCMDC-140966] | -20.54 |
| Cc1[nH]c(C)c(-c2ccc(-c3ccccc3C(F)(F)F)nc2)c(=O)c1Br [TCMDC-135881] | 80.96 |
| CCc1c(CCNCCCCCCNCCc2ccc3c(c2C)OCO3)ccc2c1OCO2 [TCMDC-132093] | 97.88 |
| OCC1CCN(Cc2ccc(-c3cccc(-c4nc5ccccc5[nH]4)c3)cc2)CC1 [TCMDC-132552] | 86.93 |
| Cc1cc(N)c2cc(NC(=O)/C=C/c3ccccc3Cl)ccc2n1 [TCMDC-139459] | 113.2 |
| CN1CCCN(Cc2ccc(-c3ccc(NS(=O)(=O)c4cccc5cccnc45)cc3)cc2)CC1 [TCMDC-136478] | 98.81 |
| CCCCOc1cc(C)nc2ccc(NC(=O)COCC(=O)Nc3ccc4nc(C)cc(OCCCC)c4c3)cc12 [TCMDC-140149] | -34.05 |
| CCOc1cc2ncnc(Nc3ccc(OCc4ccccc4OC)c(OC)c3)c2cc1OCC [TCMDC-131912] | -29.04 |
| O=C(N1CCN(c2cccc(C(F)(F)F)c2)CC1)C(Cl)(Cl)Cl [TCMDC-125655] | -5.728 |
| Cc1ccc(Cn2ncc(NC3CCNCC3)c(Cl)c2=O)cc1NC(=O)Nc1ccc(-c2ccccc2)cc1 [TCMDC-141929] | 95.66 |
| O=C(Nc1ccc(Cl)cc1)Nc1cccc(-c2ccc(-c3nc4ccccc4[nH]3)cc2)c1 [TCMDC-133182] | -15.2 |
| Oc1ccccc1-c1nc2cccnc2n1CCc1cccc(C(F)(F)F)c1 [TCMDC-135091] | 14.7 |
| COc1ccc2ccccc2c1CNCC1CCN(CC2CCCCC2)CC1 [TCMDC-141412] | -44.03 |
| C=CC[C@H](NC(=O)c1ccc(NS(=O)(=O)c2ccc3nc(N)[nH]c(=O)c3c2)cc1)C(=O)OCCCC [TCMDC-137699] | 10.92 |
| CCCCNCc1ccc(-c2nc(CN(CCCn3ccnc3)C(=O)NC3CC3c3ccccc3)cs2)cc1 (centres unmarked) [TCMDC-141638] | 80.86 |
| CC(=NN=C(N)N)c1ccc2c(ccc3ccccc32)c1 [TCMDC-137669] | 96.96 |
| CC1(C)N=C(N)N=C(N)N1OCCOc1ccc(Cc2ccccc2)cc1 [TCMDC-131618] | 0.9057 |
| Cc1cc(-c2ccc(NC(=O)N3CCc4cc(Br)c(N5CCN(C)CC5)cc43)cc2)cc(C)n1 [TCMDC-139279] | 26.15 |
| CN(CC(=O)Nc1ccc(F)cc1)C(=O)c1ccc(-c2ccc(F)cc2)o1 [TCMDC-125342] | 61.72 |
| CCOc1ccc(-c2nonc2NC(=O)c2ccccc2OC)cc1OCC [TCMDC-125198] | 87.63 |
| NCc1cccc(-c2ccc3ccnc(N)c3c2)c1 [TCMDC-136889] | 55.02 |
| O=C(NCC1CCN(Cc2ccc3c(c2)OCCO3)C1)c1cc(-c2cccc(C(F)(F)F)c2)cs1.O=C(O)C(F)(F)F (stereo not drawn) [TCMDC-134458] | 1.256 |
| Clc1nc(Cl)c2c(ccn2Cc2ccccc2)n1 [TCMDC-137801] | 10.13 |
| CN1CCN(c2ccnc3ccc(NC(=O)Cc4ccc(Br)c5ccccc45)cc23)CC1 [TCMDC-139254] | 0.9853 |

| Structure (SMILES) | % Inhibition [%] |
| --- | --- |
| Cc1cc2nc(-c3ccc(/C=C/C(=O)NC4CCCCC4)cc3)[nH]c2cc1C [TCMDC-140435] | -5.542 |
| N#Cc1ccc(-c2ccc(C(=O)Nc3ccc4c(c3)CCN(C3CCC3)CC4)nc2)cn1 [TCMDC-136030] | 49.39 |
| COc1ccccc1NC(=O)OC(COc1ccc(N)cc1)CN1CC=C(c2ccccc2)CC1 (centres unmarked) [TCMDC-136486] | 60.38 |
| Cc1ccc2nc(N(CCCn3ccnc3)C(=O)C=Cc3cccs3)sc2c1 [TCMDC-124927] | 1.025 |
| O=C(C=Cc1ccc(Br)cc1)N1CCC(CCN2CCC(c3c[nH]c4ccccc34)CC2)CC1 [TCMDC-139939] | 87.97 |
| CCN1CCN(Cc2ccc(-c3ccc(NS(=O)(=O)c4cccc5cccnc45)cc3)cc2)CC1 [TCMDC-136479] | -5.672 |
| COc1ccc(-n2ccnc2SCC(=O)Nc2cccc(C(F)(F)F)c2)c(OC)c1 [TCMDC-123545] | -5.921 |
| CCOc1c(OC)ccc2c1CCN(CCN1CCC(CNC(=O)c3ccc(-c4ccc(C#N)cc4)cc3)CC1)C2 [TCMDC-138848] | -12.76 |
| O=C(NCCN1CCCC1)c1cccc(Nc2nccc(Nc3ccc(Oc4ccccc4)cc3)n2)c1 [TCMDC-138602] | -15.16 |
| CCN(CCCNc1nc(=S)[nH]c2cc(OC)c(OC)cc12)c1ccccc1 [TCMDC-124446] | 83.33 |
| OC1CCCN(Cc2ccc(-c3cccc(-c4nc5ccc(F)cc5[nH]4)c3)cc2)C1 (centres unmarked) [TCMDC-133815] | -14.67 |
| CCOc1cc(C(=O)N[C@@H](Cc2ccccc2)[C@H](O)CNC(C)(C)c2cccc(OC)c2)cc(N2CCCS2(=O)=O)c1 [TCMDC-134403] | 22.2 |
| O=C(Nc1cccc(C(F)(F)F)c1)c1cccc(S(=O)(=O)NC2CCN(CC3CCCCC3)C2)c1 (centres unmarked) [TCMDC-132487] | 9.75 |
| Cc1cccc2[nH]c(-c3cccc(-c4ccc(NC(=O)NCc5ccccc5)cc4)c3)nc12 [TCMDC-133158] | -0.2096 |
| O=C(O)c1ccc(NC(=O)C2CC(=O)N(Cc3ccc(Cl)cc3)C(=Nc3ccc(Cl)cc3)S2)cc1 (centres unmarked) [TCMDC-124036] | -57.25 |
| CC(C)NCc1ccc(-c2ccc(CN3CCCC(c4ccccc4)C3)cc2)c(C(=O)NC2Cc3ccccc3C2)c1 (centres unmarked) [TCMDC-134700] | 9.317 |
| Cc1cc2[nH]c(-c3ccc(C(=O)NCCCN4CCN(c5cccc(Cl)c5)CC4)cc3F)nc2cc1Cl [TCMDC-140029] | -4.793 |
| CN(Cc1cnc2nc(N)nc(N)c2n1)c1ccc(C(=O)N[C@@H](CCC(=O)O)C(=O)O)cc1 [TCMDC-125858] | -8.966 |
| COc1ccc(CNC2CCN(C)CC2)cc1-c1ccc(S(=O)(=O)NC2CCC2)s1 [TCMDC-132254] | 75.62 |
| COc1ccc(NC(=O)CCNc2cc(C)nc(NCCc3ccc(F)cc3)n2)cc1 [TCMDC-134864] | 55.47 |
| COc1cccc(CCNCc2ccc(-c3cccc(CNC4CCCC4)c3)cc2)c1 [TCMDC-140493] | 66.56 |
| Cc1cc(N2CCCCC2)nc2ccc(NC(=O)c3cccc([N+](=O)[O-])c3)cc12 [TCMDC-124423] | 6.095 |
| CN(C)CCCOc1ccc(CNCC(C)(C)c2nc(-c3ccc(Cl)c(O)c3)c(-c3ccncc3)[nH]2)cc1 [TCMDC-140650] | 71.95 |
| CO/C(=C\C=C\c1cc2cc(Cl)c(Cl)cc2[nH]1)C(=O)NCCCN1CC(C)N(C)CC1C (stereo not drawn) [TCMDC-139044] | -57.76 |
